# Screens (PubChem BioAssay)
# MazF activator = increases E. coli MazEF RNase cleavage of RNA; 350,000 compounds, 0.32% hits; FAM/BHQ RNA-DNA oligo cleavage fluorescence, 5 h; AID 504720; activation, % at 20 µM; P0AE70; in the data active = activation above about 50%
# TcdB inh = TcdB glycohydrolase inhibition; P18177; TcdB glycohydrolase enzymatic assay, plate reader; inhibition, % at 9.99 µM; 350,000 compounds, 0.24% hits; AID 652162; in the data active = inhibition above about 10%
# Target sequence (P18177 whole entry, looked up): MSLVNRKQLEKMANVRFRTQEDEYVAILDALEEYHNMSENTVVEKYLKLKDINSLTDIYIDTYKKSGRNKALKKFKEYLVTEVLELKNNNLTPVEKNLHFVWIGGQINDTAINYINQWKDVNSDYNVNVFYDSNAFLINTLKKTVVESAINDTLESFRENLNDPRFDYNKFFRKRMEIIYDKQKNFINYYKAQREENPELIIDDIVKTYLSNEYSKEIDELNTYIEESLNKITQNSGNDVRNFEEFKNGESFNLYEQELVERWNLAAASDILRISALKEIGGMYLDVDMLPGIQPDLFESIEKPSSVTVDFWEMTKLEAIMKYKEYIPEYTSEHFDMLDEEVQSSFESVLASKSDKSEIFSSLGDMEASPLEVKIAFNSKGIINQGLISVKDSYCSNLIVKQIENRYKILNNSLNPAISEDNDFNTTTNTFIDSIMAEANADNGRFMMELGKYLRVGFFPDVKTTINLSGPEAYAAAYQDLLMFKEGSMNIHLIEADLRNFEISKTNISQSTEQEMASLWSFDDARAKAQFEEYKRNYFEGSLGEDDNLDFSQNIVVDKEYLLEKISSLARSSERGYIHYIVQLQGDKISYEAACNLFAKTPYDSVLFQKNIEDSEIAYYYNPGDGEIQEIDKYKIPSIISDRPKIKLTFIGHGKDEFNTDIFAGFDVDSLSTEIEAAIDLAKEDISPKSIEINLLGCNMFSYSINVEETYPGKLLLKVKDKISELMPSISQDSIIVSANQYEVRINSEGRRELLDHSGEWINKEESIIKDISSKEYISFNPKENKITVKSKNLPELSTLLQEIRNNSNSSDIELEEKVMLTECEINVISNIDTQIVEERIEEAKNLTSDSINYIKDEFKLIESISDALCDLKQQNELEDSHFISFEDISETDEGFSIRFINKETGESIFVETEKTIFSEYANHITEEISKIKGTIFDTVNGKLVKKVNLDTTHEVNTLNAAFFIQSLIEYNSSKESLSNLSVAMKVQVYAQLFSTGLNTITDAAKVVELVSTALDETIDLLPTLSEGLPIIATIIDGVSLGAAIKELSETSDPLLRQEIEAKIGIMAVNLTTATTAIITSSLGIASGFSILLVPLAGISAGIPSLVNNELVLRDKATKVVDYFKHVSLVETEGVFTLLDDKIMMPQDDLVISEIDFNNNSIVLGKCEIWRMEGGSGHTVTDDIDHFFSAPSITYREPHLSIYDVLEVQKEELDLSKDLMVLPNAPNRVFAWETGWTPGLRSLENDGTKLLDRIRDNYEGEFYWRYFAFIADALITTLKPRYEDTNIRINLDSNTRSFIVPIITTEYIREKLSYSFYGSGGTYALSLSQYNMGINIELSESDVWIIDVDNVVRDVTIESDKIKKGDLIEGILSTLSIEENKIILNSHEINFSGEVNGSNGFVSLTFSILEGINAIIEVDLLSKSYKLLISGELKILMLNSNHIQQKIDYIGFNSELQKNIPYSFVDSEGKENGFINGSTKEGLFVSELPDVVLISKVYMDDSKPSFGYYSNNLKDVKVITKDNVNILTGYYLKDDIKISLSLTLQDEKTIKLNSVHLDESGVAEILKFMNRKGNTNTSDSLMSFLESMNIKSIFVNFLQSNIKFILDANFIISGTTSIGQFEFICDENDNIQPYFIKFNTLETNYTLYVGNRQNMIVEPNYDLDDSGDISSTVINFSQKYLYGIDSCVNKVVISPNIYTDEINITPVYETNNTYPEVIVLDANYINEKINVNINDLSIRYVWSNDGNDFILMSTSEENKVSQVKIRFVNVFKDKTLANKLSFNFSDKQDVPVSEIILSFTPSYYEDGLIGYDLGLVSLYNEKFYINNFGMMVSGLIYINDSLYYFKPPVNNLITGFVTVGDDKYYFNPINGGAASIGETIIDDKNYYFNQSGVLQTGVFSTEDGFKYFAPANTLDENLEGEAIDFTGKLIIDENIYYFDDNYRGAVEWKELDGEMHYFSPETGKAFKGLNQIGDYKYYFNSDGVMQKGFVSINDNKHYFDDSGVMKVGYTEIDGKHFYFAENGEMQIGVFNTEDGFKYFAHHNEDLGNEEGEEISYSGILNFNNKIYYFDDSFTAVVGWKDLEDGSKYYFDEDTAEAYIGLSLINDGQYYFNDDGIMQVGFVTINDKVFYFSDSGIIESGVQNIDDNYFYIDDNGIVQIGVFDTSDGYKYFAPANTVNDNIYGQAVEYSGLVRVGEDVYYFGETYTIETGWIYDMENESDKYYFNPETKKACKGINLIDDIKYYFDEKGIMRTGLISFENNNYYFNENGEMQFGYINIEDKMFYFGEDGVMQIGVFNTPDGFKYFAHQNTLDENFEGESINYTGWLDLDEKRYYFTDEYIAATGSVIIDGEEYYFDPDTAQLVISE
# Rv3671c protease = inhibitors of M. tuberculosis serine protease Rv3671c | inhibition, % at 5.96 µM | P9WHR9 | 320,000 compounds, 0.048% hits; in the data active = inhibition above about 38%;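 note: extracellular domain of Rv3671c used as enzyme; 0% = enzyme with DMSO and 100% = no enzyme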
# RecA intein inh = blocks M. tuberculosis RecA intein splicing. inhibition, % (test concentration not listed). AID 2221. P9WHJ3. cell-free RecA intein splicing, fluorescence. 290,000 compounds, 0.75% hits; in the data active = inhibition above about 30%;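 note: 0% = vehicle wells and 100% = reference inhibitor control wells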
# Mtb betalactam = beta-lactam sensitization of Mtb H37Rv | M. tuberculosis H37Rv growth with meropenem, percent inhibition | inhibition, % at 25 µM | 330,000 compounds, 0.27% hits | AID 434955;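 note: growth measured after seven days incubation then overnight dye step; 0% = bacteria only wells and 100% = bacteria with antibiotic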
# UGM FP inh = inhibitors of M. tuberculosis UDP-galactopyranose mutase; P9WIQ1; purified UGM, fluorescence polarization probe displacement; inhibition, % at 10 µM; 320,000 compounds, 0.06% hits; in the data active = inhibition above about 10%, passing the limit was not always enough
# GFP chromo cs = counter-screen: blocks GFP chromophore formation; 2,100 compounds, 83% hits; shares compounds with RecA intein inh; AID 434968; EC50, µM; cell-free GFP chromophore formation, fluorescence
# The depositor's hits bear a star; ? = inconclusive; / = no result shown. A selection: hits, their analogues and other compounds. The true share with any hit is near 0.97%. Unless noted, the rule behind the calls is not given here.
SMILES,MazF activator,TcdB inh,Rv3671c protease,RecA intein inh,Mtb betalactam,UGM FP inh,GFP chromo cs
O=C(c1csc2c1CCCC2)N1CCN(c2cccc(C(F)(F)F)c2)CC1,-6,/,-5,4,?,0,/
COc1cccc(CC(=O)OC(C)C(=O)Nc2ccc(N3CCOCC3)cc2)c1 (configuration not stated),-6,-2,-8,0,0,1,/
O=C(Cc1ccncc1)NCC[C@H]1CC[C@@H](NC(=O)C2CCCCC2)[C@H](CO)O1,/,0,/,/,/,/,/
CCOc1ccc(/C=C2\SC(=S)N(CCC(=O)Nc3ccccc3C(=O)O)C2=O)cc1,-1,2,-8,36*,10,0,>38
O=c1cc(-c2ccc(C3CCCCC3)cc2)[nH][nH]1,2,3,-7,76*,3,-1,1.9*
COC(=O)c1cc(NC(=O)Nc2ccccc2OC)cc(C(=O)OC)c1,9,/,-13,40*,9,-4,>38
CCCCCCCCCC[N+](C)(C)CC/C=C1/c2ccccc2Sc2ccc(Cl)cc21,-44,/,14,69*,100,-3,12*
COc1ccc2[nH]c(CN3CCC(CO)(CCOc4ccccc4)CC3)c(C)c2c1,17,0,23,40*,70,-2,>38
CO[C@H]1CN(C)C(=O)c2cc(NC(=O)NC3CCCC3)ccc2OC[C@@H](C)N(C)C[C@@H]1C,/,0,/,/,/,/,/
COc1ccc(NC(=O)CSc2c3c(nc4cc(Cl)ccc24)CCCC3)cc1OC,15,2,-16,-12,0,-3,29*
CCOC(=O)Nc1ccc(Oc2ccccc2)cc1,5,/,6,11,81,-2,/
COc1ccc(NC(=O)N(C)C[C@@H]2Oc3ccc(NC(=O)Cc4ccccc4)cc3CC(=O)N([C@H](C)CO)C[C@H]2C)cc1,/,-1,/,/,/,/,/
CCOC(=O)Cc1[nH]nc2c1C(c1cc(OC)ccc1OC)C(C#N)=C(N)O2 (configuration not stated),5,-5,6,63*,0,1,4.6*
CCc1ccc(S(=O)(=O)/N=C2\C=C(NS(=O)(=O)c3ccccc3)C(=O)c3ccccc32)cc1,-3,2,/,34*,/,/,4*
Cc1ccccc1NC1=C/C(=N\S(=O)(=O)c2ccc(C(=O)O)cc2)c2ccccc2C1=O,-20,-2,-191,96*,75,4,11*
COc1ccc2c3c(n(C)c2c1)[C@H](CO)N(C(=O)c1ccccn1)CC31CCN(C(=O)c2ccccn2)CC1,/,1,/,/,/,/,/
O=C(CCl)Nc1c(C(=O)Nc2ccc3c(c2)OCCO3)oc2ccccc12,2,-1,-4,31*,94,3,3.6*
S=C1Nc2ccccc2CS1,2,0,/,/,/,/,/
Cc1oc(-c2ccccc2Cl)nc1CN(C)C(C)c1ccon1 (configuration not stated),-12,1,-4,1,4,1,/
O=C1/C(=C/c2cccc([N+](=O)[O-])c2)CCc2ccccc21,-14,/,-2,45*,33,4,29*
N#Cc1cc([N+](=O)[O-])c(-n2nnc3ccccc32)c([N+](=O)[O-])c1,3,/,-8,94*,5,0,>38
CCCNC(=O)N(C)C[C@H]1Oc2ncc(C#CCC3CCCC3)cc2C(=O)N([C@@H](C)CO)C[C@@H]1C,/,0,/,/,/,/,/
c1ccc(Nc2nc(NCc3ccco3)c3ccccc3n2)cc1,44,0,-3,38*,97,-2,26*
C[C@H](CO)N1C[C@H](C)[C@H](CN(C)C(=O)C2CC2)Oc2cc(-c3ccc(C#N)cc3)ccc2S1(=O)=O,/,3,/,/,/,/,/
Cc1ccc(C(CNC(=O)c2ccc(Br)o2)N2CCN(C)CC2)cc1 (configuration not stated),2,-2,4,-3,-13,3,/
SMILES,MazF activator,TcdB inh,Rv3671c protease,RecA intein inh,Mtb betalactam,UGM FP inh,GFP chromo cs
C/C(CC(=O)Nc1ccc(Cl)cn1)=N\NC(=O)Cc1cccs1,3,0,-5,62*,-2,3,37*
Cc1ccc(C)c(S(=O)(=O)/N=C2\C=C(NS(=O)(=O)c3ccccc3)C(=O)c3ccccc32)c1,-2,1,-47,75*,1,1,5.4*
COc1ccc2c(c1)CC=C1C2CCC2(C)C(=O)C(=NO)CC12 (configuration not stated),14,2,/,/,/,/,/
Cc1ccc(N2C(=O)C(Cl)=C(N3CCN(C)CC3)C2=O)c(C)c1,-15,/,-7,81*,96,1,6.4*
O=C(C[C@@H]1C[C@H]2c3cc(NC(=O)C4CCOCC4)ccc3O[C@H]2[C@@H](CO)O1)NCc1cccnc1,/,-1,/,/,/,/,/
C=CCN1C(=O)/C(=C\c2ccc(N3CCOCC3)o2)C(=O)NC1=S,-272,0,-15,0,2,0,/
COc1cc(N=C2C(=O)N3c4c(cccc42)C(C)=CC3(C)C)cc(OC)c1,1,/,15,20,1,-2,/
c1ccn2cc(-c3ccc4c(c3)OCCO4)nc2c1,5,3,-7,-1,-3,1,/
COC1(OC)C(/C=C/c2ccc(C)cc2)C(C#N)(C#N)C1(OC)OC (configuration not stated),-9,/,-12,59*,0,-1,>38
CN(C)CCCNC(=O)[C@@H]1[C@@H](CO)[C@@H]2Cn3c(ccc(-c4ccc(F)cc4)c3=O)[C@H]1N2C,/,-1,/,/,/,/,/
Cc1ccc(S(=O)(=O)Nc2ccc3c(c2)C(=O)N([C@@H](C)CO)C[C@@H](C)[C@H](CN(C)C(=O)Nc2cccc4ccccc24)OCCCC[C@@H](C)O3)cc1,/,-5,/,/,/,/,/
COC(=O)CN1C(=O)C2(C(C#N)=C(N)Oc3c2c(C)nn3-c2ccccc2)c2ccccc21 (configuration not stated),1,/,5,75*,-2,0,15*
COc1ccc(N/N=C(\C#N)C(=N)SCc2ccccc2)cc1,7,-3,/,55*,/,/,24*
COc1ccc(N2C(=O)C(Cl)=C(Oc3cccc(OC)c3)C2=O)cc1,0,/,-4,39*,-1,1,20*
N#C[C@H]1[C@@H](c2ccccc2-c2ccccc2)[C@@H](CO)N1c1ncc(-c2ccccc2)s1,/,-1,/,/,/,/,/
COc1ccc(COC[C@]23NC(=S)N(C(=O)c4ccccc4)[C@H](c4ccccc4O2)[C@H]3CO[Si](C)(C)C(C)(C)C)cc1,/,2,/,/,/,/,/
Cc1ccc(S(=O)(=O)Nc2ccc3c(c2)CC(=O)N([C@H](C)CO)C[C@H](C)[C@@H](CN(C)S(=O)(=O)c2ccc(C)cc2)O3)cc1,/,1,/,/,/,/,/
Cn1c(=O)c([N+](=O)[O-])c(Cl)c2ccccc21,8,0,/,56*,/,/,11*
